target: Chromo domain-containing protein 1 (Saccharomyces cerevisiae (strain ATCC 204508 / S288c) (Baker's yeast)) (UniProt P32657); experiment: ScCHD-1 Enzyme Inhibition Assay; assay type: functional; parameters: scale not given: in the data most compounds retested in dose-response had high values; settings: 30 µM
Sequence (P32657 whole entry, the tested form may be a part): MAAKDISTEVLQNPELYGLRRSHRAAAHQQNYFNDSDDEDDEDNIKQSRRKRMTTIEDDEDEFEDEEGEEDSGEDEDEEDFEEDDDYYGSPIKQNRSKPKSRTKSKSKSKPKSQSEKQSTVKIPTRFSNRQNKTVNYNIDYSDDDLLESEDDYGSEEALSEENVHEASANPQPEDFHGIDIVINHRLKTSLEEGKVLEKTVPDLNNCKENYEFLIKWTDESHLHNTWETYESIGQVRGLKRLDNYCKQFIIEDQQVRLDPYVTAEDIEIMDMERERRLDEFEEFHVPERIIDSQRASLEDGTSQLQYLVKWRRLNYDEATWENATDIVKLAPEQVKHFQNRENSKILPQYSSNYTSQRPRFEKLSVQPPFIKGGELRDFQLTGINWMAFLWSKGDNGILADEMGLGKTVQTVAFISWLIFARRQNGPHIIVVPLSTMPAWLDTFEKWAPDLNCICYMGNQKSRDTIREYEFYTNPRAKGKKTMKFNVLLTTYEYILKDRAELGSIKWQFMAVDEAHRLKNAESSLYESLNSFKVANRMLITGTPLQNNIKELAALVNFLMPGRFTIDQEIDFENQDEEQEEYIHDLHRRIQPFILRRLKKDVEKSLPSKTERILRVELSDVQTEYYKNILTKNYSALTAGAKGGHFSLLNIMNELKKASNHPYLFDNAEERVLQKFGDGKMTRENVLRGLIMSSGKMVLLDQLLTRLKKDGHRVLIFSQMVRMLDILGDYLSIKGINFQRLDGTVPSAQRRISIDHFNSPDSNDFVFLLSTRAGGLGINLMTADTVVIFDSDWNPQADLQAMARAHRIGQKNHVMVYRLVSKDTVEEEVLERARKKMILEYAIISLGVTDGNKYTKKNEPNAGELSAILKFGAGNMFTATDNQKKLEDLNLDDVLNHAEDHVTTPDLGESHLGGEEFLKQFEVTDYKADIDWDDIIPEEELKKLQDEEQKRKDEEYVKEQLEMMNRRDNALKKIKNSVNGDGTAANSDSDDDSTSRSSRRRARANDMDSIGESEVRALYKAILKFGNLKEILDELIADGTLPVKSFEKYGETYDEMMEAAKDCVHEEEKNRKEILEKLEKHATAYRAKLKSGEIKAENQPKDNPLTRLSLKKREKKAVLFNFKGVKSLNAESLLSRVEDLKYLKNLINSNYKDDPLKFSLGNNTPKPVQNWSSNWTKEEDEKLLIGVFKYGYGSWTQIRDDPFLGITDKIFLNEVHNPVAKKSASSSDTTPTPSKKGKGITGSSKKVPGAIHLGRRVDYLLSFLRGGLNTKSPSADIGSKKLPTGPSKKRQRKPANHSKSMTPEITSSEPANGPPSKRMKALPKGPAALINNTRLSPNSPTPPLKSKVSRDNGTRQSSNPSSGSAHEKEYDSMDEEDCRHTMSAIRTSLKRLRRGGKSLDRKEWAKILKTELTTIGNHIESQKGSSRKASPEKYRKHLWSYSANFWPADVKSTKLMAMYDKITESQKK

Structure (SMILES) | Percent Effect
NC(=O)Nc1cccc(Oc2ccccn2)c1 | -0.275%
CC(c1cccnc1)N(C)Cc1csc(-c2ccccn2)n1 (stereo not given) | 92.8%
c1cnnc(NCC2CN(Cc3cccc4c3OCCO4)CCO2)c1 (stereo not given) | -7.39%
COc1cccc(COCC(=O)N2CCCC(n3ccnc3)C2)c1 (stereo not given) | -5.14%
CC(C)C(=O)N1CCN(C(=O)c2cc(C(C)C)on2)[C@H]2CS(=O)(=O)C[C@H]21 | -5.25%
CC(NC(=O)NCCN1CCCCCC1=O)c1nncn1C (stereo not given) | -6.06%
CN1N=C(C(=O)NCc2ccc3c(c2)CCCN3C)CCC1=O | -23%
O=C(O)c1coc(COc2cccc(F)c2)n1 | -12.4%
Cn1cccc1C(=O)N1CCC2(CC1)CN(c1ccccn1)CCO2 | -2.89%
Cc1nc2c(c(C)c1CC(=O)Nc1ccc(Cl)cc1)c(=O)[nH]n2C | 3.39%
COCCC(=O)N1C[C@@H]2COC[C@]2(COCc2cccnc2)C1 | -8.34%
O=C(NC1CC1)[C@@H]1CCO[C@@H]2CCN(Cc3ccsc3)C[C@H]21 | 7.56%
Cn1cccc1C(=O)N[C@@H]1CN(CC2CC2)[C@@H]2COC[C@@H]21 | -7.28%
O=C(c1cc(F)ccc1F)C1CCN(C(=O)c2cccnc2O)CC1 | -12.7%
CC(C)=CCN1CCOC(Cn2nc(C)cc2C)C1 (stereo not given) | -11.3%
CCOc1cccc(CNc2ccccc2C(=O)OC)c1O | -13.3%
Cc1ccc(C(=O)N2CCC3(CC2)NC(=O)CC3c2ccccc2)cn1 (stereo not given) | -2.72%
Cc1nnc2n1CCN(C(=O)c1cc(C)n(-c3ccccn3)c1C)C2 | 2.79%
Cc1cccc(-n2cc(C(=O)N3CCCC(n4ccnc4)C3)nn2)c1 (stereo not given) | -17.4%
O=C1CCCN1Cc1ncn2c1CN(C(=O)c1cccc(F)c1)CCC2 | -12.8%
